Results as given in ChEMBL document CHEMBL1961873, “Compounds: GSK PKIS; Assays: Nanosyn kinase panel” (2012).

Key:
[1] = molecular target: Sphingosine kinase 1 (Homo sapiens) (UniProt Q9NYA1); conditions: at 1 µM;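 also: mean SPHK1 inhibition value reported from the GSK PKIS kinase panel screen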
[2] = molecular target: T1, Sphingosine kinase 2 (Homo sapiens) (UniProt Q9NRA0); conditions: at 0.1 µM
T1 sequence (whole entry): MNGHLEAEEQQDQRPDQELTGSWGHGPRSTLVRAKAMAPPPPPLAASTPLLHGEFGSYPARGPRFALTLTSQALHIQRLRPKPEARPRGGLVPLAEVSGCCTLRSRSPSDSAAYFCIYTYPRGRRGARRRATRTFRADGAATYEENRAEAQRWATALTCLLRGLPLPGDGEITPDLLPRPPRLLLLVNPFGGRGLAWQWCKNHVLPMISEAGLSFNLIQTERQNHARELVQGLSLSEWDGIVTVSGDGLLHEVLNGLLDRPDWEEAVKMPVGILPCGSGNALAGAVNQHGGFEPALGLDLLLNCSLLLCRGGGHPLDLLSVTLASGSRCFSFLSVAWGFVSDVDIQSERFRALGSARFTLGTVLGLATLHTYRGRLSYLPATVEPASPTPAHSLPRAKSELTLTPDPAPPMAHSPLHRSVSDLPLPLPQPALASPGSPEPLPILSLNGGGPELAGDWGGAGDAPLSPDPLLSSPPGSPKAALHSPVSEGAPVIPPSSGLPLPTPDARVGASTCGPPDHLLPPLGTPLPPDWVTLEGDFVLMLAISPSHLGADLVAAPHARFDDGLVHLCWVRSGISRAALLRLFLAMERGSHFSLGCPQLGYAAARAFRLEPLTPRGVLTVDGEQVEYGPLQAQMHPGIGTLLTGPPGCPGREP

[3] = molecular target: T1, Sphingosine kinase 2 (Homo sapiens); conditions: at 1 µM
[4] = molecular target: Casein kinase II subunit alpha (Homo sapiens) (UniProt P68400); conditions: at 0.1 µM
Chain of Casein kinase II subunit alpha (Homo sapiens) (P68400 whole entry, looked up): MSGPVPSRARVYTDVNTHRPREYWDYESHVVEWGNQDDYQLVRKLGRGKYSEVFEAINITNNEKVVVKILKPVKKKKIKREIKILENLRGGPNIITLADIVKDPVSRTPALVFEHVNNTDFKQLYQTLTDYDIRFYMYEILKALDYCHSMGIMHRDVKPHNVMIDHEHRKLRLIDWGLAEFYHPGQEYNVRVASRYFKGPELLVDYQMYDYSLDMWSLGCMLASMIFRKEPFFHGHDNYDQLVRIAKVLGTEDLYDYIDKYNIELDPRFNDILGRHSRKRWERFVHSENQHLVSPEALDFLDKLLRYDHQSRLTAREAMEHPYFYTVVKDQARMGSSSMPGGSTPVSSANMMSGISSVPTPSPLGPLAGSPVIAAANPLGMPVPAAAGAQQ

[5] = molecular target: Casein kinase II subunit alpha (Homo sapiens) (UniProt P68400); conditions: at 1 µM
[6] = molecular target: T2, Inhibitor of nuclear factor kappa-B kinase subunit alpha (Homo sapiens) (UniProt O15111); conditions: at 0.1 µM
T2 sequence (whole entry): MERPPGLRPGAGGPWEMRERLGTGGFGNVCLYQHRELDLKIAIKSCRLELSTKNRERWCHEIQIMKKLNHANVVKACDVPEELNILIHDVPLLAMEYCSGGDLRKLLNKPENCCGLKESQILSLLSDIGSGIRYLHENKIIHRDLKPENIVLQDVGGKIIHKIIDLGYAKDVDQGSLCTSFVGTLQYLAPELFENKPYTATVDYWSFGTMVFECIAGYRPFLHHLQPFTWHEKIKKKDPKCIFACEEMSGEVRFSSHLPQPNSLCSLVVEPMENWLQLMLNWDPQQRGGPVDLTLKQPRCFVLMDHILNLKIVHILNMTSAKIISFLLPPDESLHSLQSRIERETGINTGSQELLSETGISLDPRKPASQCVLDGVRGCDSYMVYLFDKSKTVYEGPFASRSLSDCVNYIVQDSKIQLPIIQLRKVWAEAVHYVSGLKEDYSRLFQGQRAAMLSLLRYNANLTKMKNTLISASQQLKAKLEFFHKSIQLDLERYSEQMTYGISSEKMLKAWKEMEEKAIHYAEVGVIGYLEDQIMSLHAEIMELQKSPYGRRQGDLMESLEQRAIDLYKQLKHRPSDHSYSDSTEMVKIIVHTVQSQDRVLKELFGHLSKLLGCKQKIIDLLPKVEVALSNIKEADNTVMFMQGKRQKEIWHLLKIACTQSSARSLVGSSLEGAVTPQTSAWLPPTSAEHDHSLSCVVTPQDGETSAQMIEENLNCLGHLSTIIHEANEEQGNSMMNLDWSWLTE

[7] = molecular target: T2, Inhibitor of nuclear factor kappa-B kinase subunit alpha (Homo sapiens); conditions: at 1 µM
[8] = molecular target: T3, Inhibitor of nuclear factor kappa-B kinase subunit beta (Homo sapiens) (UniProt O14920); conditions: at 0.1 µM
T3 sequence (whole entry): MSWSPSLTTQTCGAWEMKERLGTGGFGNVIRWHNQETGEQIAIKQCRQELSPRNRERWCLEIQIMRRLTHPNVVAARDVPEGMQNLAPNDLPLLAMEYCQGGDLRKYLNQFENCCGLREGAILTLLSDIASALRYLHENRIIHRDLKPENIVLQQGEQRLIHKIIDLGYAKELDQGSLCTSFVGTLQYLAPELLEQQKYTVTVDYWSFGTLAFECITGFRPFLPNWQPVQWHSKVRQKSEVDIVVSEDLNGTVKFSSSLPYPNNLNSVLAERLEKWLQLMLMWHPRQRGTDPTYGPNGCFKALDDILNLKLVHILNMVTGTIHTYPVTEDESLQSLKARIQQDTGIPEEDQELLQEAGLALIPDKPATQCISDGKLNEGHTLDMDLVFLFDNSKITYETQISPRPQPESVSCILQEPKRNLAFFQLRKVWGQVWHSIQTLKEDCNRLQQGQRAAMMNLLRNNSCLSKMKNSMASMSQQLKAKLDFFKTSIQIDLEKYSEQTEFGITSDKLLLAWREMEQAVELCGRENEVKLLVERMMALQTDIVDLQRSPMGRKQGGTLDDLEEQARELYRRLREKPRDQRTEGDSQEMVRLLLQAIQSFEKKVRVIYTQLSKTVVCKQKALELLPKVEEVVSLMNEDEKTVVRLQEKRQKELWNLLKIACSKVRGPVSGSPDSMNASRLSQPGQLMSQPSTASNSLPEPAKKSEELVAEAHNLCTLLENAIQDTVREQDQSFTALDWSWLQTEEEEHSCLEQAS

[9] = molecular target: T3, Inhibitor of nuclear factor kappa-B kinase subunit beta (Homo sapiens); conditions: at 1 µM
[10] = molecular target: T4, Inhibitor of nuclear factor kappa-B kinase subunit epsilon (Homo sapiens) (UniProt Q14164); conditions: at 0.1 µM;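 also: mean inhibition of IKKε reported, from the GSK PKIS dataset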
T4 sequence (whole entry): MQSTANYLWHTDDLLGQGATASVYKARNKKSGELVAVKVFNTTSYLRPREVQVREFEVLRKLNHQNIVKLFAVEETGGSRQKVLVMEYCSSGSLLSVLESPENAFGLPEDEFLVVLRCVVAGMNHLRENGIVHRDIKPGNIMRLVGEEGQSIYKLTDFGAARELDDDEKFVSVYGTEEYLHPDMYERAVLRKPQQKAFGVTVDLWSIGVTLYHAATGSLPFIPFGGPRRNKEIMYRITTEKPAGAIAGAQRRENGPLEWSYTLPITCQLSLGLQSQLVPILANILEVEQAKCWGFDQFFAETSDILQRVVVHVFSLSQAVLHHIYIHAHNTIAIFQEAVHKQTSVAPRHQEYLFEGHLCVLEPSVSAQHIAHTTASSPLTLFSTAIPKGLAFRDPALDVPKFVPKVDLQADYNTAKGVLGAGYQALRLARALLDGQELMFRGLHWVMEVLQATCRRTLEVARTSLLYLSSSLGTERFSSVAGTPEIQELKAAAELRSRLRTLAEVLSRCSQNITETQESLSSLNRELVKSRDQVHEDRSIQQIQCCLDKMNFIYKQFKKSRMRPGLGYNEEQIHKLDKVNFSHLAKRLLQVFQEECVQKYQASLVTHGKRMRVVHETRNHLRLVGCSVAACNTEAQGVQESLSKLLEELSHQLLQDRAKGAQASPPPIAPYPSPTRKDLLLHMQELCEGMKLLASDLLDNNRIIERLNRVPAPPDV

Chain of Sphingosine kinase 1 (Homo sapiens) (Q9NYA1 whole entry): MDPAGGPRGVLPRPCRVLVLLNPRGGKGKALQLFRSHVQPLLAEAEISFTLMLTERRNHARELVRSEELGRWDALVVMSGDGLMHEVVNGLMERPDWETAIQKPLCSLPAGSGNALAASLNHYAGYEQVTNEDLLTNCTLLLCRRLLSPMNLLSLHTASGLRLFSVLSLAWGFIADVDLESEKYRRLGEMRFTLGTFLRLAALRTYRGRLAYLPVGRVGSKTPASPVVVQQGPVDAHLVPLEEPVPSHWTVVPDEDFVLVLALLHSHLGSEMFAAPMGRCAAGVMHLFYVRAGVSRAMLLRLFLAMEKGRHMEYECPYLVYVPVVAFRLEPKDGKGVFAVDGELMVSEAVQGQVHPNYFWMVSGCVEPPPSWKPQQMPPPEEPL

| Compound | inhibition [1] | inhibition [2] | inhibition [3] | inhibition [4] | inhibition [5] | inhibition [6] | inhibition [7] | inhibition [8] | inhibition [9] | inhibition [10] |
| --- | --- | --- | --- | --- | --- | --- | --- | --- | --- | --- |
| CCn1c(-c2nonc2N)nc2c(C#CC(C)(C)O)ncc(OCC3CCNCC3)c21 | 0.24% | 1.73% | -2.73% | 4.56% | 12.8% | 7.05% | 7.37% | 4.88% | 4.77% | 90.3% |
| COc1cccc(COc2cc(-n3cnc4ccccc43)sc2C(N)=O)c1 | -1.55% | -0.24% | -0.85% | 11.6% | -0.53% | 9.44% | 7.88% | -0.21% | -0.64% | -2.28% |
| COc1cc2c(cc1Nc1nc(Nc3ccsc3C(N)=O)c3cc[nH]c3n1)N(C(=O)CN(C)C)CCC2 | 0.45% | 4.92% | -0.26% | 8.25% | 37.7% | -7.1% | -1.3% | 2.95% | -1.2% | -5.2% |
| Nc1nonc1-c1nc2cnccc2n1C1CCCCC1 | 0.54% | 1.2% | 0.21% | -0.44% | 4.16% | -6.64% | -2.66% | -2.5% | -5.78% | -0.73% |
| COc1cccc(-n2ncc3c(N/N=C/c4ccncc4)ncnc32)c1 | -2.79% | -0.91% | -0.32% | 18.2% | 59.7% | 1.55% | 1.71% | 4.82% | 4.07% | 5.23% |
| NC(=O)c1sc(-n2cnc3cc(C(F)(F)F)ccc32)cc1OCc1ccccc1Br | 0.07% | -0.95% | 0% | -1.01% | 2.21% | 2.77% | 2.85% | 3.87% | 2.52% | 3.08% |
| Cc1cc(-c2ccco2)cc(C)c1/C=C/c1cncc(-c2nn[nH]n2)c1 | -1.08% | -0.36% | 1.61% | 1.49% | 3.8% | -1.31% | 2.26% | 3.61% | 2.75% | 4.22% |
| COc1cc(C=NNc2ncnc3c2cnn3Cc2ccccc2)ccc1O | -3.17% | 2.14% | 0.11% | -0.94% | 13.8% | -2.85% | -2.41% | -2.63% | -2.75% | -4.31% |
| NS(=O)(=O)c1ccc(-c2ccc3c(NC(=O)C4CC4)n[nH]c3c2)cc1 | -1.21% | 0.08% | -0.22% | 1.12% | 1.51% | 2.81% | 3% | 3.94% | 3.28% | -0.78% |
| CCn1c(-c2nonc2N)nc2c(C#CC(C)(C)O)ncc(OC[C@@H]3CCCN3)c21 | 1.85% | 1.65% | 0% | 13.9% | -1.67% | 7.49% | -0.05% | 4.75% | 4.4% | 89.6% |
| CCn1c(-c2nonc2N)nc2c(C#CC(C)(C)O)nc(O[C@@H](CN)c3ccccc3)cc21 | -0.99% | -0.06% | -0.62% | -0.87% | 3.9% | -6.57% | -2.27% | -1.36% | -3.23% | 88.3% |
| Fc1ccc(-c2ncn(C3CCNCC3)c2-c2ccnc(Oc3ccccc3)n2)cc1 | -1.73% | 1.51% | 1.09% | 6.73% | 1.68% | -3.14% | 1.08% | 4.13% | 3.12% | 2.6% |
| CCn1c(-c2nonc2N)nc2c(C#CCN)ncc(OCCCN)c21 | -2.44% | 0.6% | -1.33% | -1.18% | 10.1% | -6.76% | -0.57% | -4.65% | 0.63% | 0.53% |
| NS(=O)(=O)c1ccc(N/C=C2\C(=O)Nc3ccc4ncsc4c32)cc1 | 0.02% | -1.02% | -0.93% | 7.56% | 28% | 2.29% | 14.3% | 8.87% | 13.1% | 13.3% |
